This passage reports Potency, outcome and max activation results from PubChem BioAssay (Tox21).

Test [1] is described as follows: qHTS assay for small molecule disruptors of the mitochondrial membrane potential - cell viability (AID 720634; calls by dose curve; also: nearly all actives have a fitted effect of over 20% in size; also: potency is read from the fitted curve at half-maximal effect). Put shortly:
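After overnight attachment at 37 C, HepG2 cells received compound or DMSO vehicle for 1 hr. Viability is then taken from ATP-driven luminescence following a 30 min room-temperature CellTiter-Glo step.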
For orientation: qHTS replaces the single test concentration by a dilution series.

The nature of test [2]: qHTS assay to test for compound auto fluorescence at 535 nm (green) in HepG2 cells (AID 720675).
The nature of test [3]: qHTS assay to test for compound auto fluorescence at 535 nm (green) in HEK293 cells (AID 720680).
Test [4] can be described thus: qHTS assay to test for compound auto fluorescence at 460 nm (blue) in HEK293 cell free culture (AID 720681). Put shortly:
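Blue fluorescence (Ex 405/Em 460 nm, triamterene-equivalent) was read immediately after pin transfer of compound or DMSO into medium (DMEM, 10% FBS) without cells.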

Test [5] in a line: qHTS assay to test for compound auto fluorescence at 535 nm (green) in HEK293 cell free culture (AID 720682). Put shortly:
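Cell-free medium (DMEM, 10% FBS) receives compound or DMSO by pintool. Plate read directly at Ex 485/Em 535 nm. Signal converted to fluorescein equivalency.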

Test [6] in a line: qHTS assay to test for compound auto fluorescence at 590 nm (red) in HEK293 cell free culture (AID 720683). Put shortly:
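Red-channel autofluorescence of compounds in culture medium (DMEM, 10% FBS), no cells, measured at 540/590 nm. Rose Bengal sodium is the reference fluorophore for equivalence.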

A short description of test [7]: qHTS assay to test for compound auto fluorescence at 590 nm (red) in HepG2 cell free culture (AID 720684). Put shortly:
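Plate contents were MEM with 10% FBS plus test compound or DMSO, no cells. Fluorescence was recorded with 540 nm excitation and 590 nm emission.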

Test [8] in a line: qHTS assay to test for compound auto fluorescence at 460 nm (blue) in HepG2 cell free culture (AID 720685). Put shortly:
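Compound (23 nL) or DMSO pinned into cell-free MEM with 10% FBS; blue fluorescence read at 405/460 nm excitation/emission, expressed as auto-fluorescence equivalency to triamterene.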

Test [9] is described as follows: qHTS assay to test for compound auto fluorescence at 535 nm (green) in HepG2 cell free culture (AID 720686).
Test [10] is described as follows: qHTS assay to identify small molecule antagonists of the androgen receptor (AR) signaling pathway using the MDA cell line - cell viability counter screen (AID 743041; also: nearly all actives have a fitted effect of over 45% in size; also: potency is read from the fitted curve at half-maximal effect). Put shortly:
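R1881-driven MDA-kb2 AR-luc cells, 3,000/well, were dosed with library compounds for 16 h; cell health came from CellTiter-Fluor fluorescence in the reporter wells.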

For test [11], the system named is thyroid hormone receptor (rat, GH3 cells). Briefly: qHTS assay to identify small molecule agonists of the thyroid receptor (TR) signaling pathway (AID 743066; calls by dose curve).
Test [12] can be described thus: qHTS assay to identify small molecule antagonists of the estrogen receptor alpha (ER-alpha) signaling pathway - cell viability counter screen (AID 743074; calls by dose curve;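 also: HEK293 cells carrying ER-alpha-UAS-bla reporter stimulated with 17beta-estradiol; nearly all actives have a fitted effect of over 45% in size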; also: potency is read from the fitted curve at half-maximal effect).
Test [13] is described as follows: qHTS assay to identify small molecule antagonists of the estrogen receptor alpha (ER-alpha) signaling pathway using the BG1 cell line - cell viability counter screen (AID 743081).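 Also: compound given together with 17beta-estradiol as the ER stimulus; nearly all actives have a fitted effect of over 45% in size.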 Also: potency is read from the fitted curve at half-maximal effect.
The next test addresses Aromatase (Homo sapiens) (UniProt P11511). Briefly: qHTS assay to identify aromatase inhibitors (AID 743083). Also: nearly all actives have a fitted effect of over 55% in size. Also: potency is read from the fitted curve at half-maximal effect.
Test [14] in a line: qHTS assay to identify aromatase inhibitors - cell viability counter screen (AID 743084).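 Also: cells stimulated with testosterone during compound exposure; nearly all actives have a fitted effect of over 55% in size.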 Also: potency is read from the fitted curve at half-maximal effect.
Test [15] is described as follows: qHTS assay to identify small molecule that activate the aryl hydrocarbon receptor (AhR) signaling pathway - cell viability counter screen (AID 743086). Also: nearly all actives have a fitted effect of over 45% in size. Also: potency is read from the fitted curve at half-maximal effect. The gist of the method:
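Cytotoxicity counter screen: CellTiter-Fluor signal (30 min, 37 C) in 4000 HepG2 cells/well carrying the DRE-luciferase reporter, following 24 h compound exposure at 37 C.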

Test [16] is described as follows: qHTS assay to identify small molecule phospholipidosis (PLD) inducers (AID 1259344; active = well fitted curve in the direction sought with a large enough effect; an effect the other way counts as inactive or inconclusive). The gist of the method:
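Fluorescent phospholipid staining (LipidTOX Red) measured by automated microscopy in fixed HepG2 cells after 24 h treatment; nuclei counterstained with Hoechst 33342; amiodarone as reference inducer.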

The target in test [17] is Nuclear receptor subfamily 1 group I member 2 (Rattus norvegicus) (UniProt Q9R1A7). Briefly: Rat pregnane X receptor (rPXR) activation by small molecules, qHTS assay (AID 1346983). Also: nearly all actives have a fitted effect of over 20% in size. The conditions noted are these: rPXR luciferase reporter cells, One-Glo luminescence, 24 h; max activation: active compounds read high. The gist of the method:
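Luminescent readout (One-Glo luciferase, 30 min room temperature) followed 24 hr compound treatment at 37 C of rPXR cells plated 2,000 per well and preincubated 5hr; qHTS format with compounds delivered in DMSO.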

Test [18] in a line: qHTS assay for small molecules that induce genotoxicity in human embryonic kidney cells expressing luciferase-tagged ATAD5 - cell viability (AID 651634; calls by dose curve; also: nearly all actives have a fitted effect of over 25% in size; also: potency is read from the fitted curve at half-maximal effect). Put shortly: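 Cytotoxicity counterscreen in HEK293T cells bearing an ATAD5-luciferase reporter: live-cell protease activity measured by CellTiter-Fluor fluorescence after 15.5 hr compound exposure.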
Test [19] concerns the target Aryl hydrocarbon receptor (Homo sapiens) (UniProt P35869). The test can be described thus: qHTS assay to identify small molecule that activate the aryl hydrocarbon receptor (AhR) signaling pathway (AID 743085).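 Also: HG2L7.5c1 human HepG2 liver cells with stably integrated DRE-driven firefly reporter; series mostly up to about 70 µM; nearly all actives have a fitted effect of over 15% in size.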 Put shortly:
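Luminescence read-out: ONE-Glo reagent, 30 min at room temperature, in HG2L7.5c1 HepG2 reporter cells treated 24 h at 37C. Viability was measured beforehand by CellTiter-Fluor fluorescence after 30 min at 37C.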

The structures appear in SMILES notation. Where “and” joins values, the source holds several entries; their conditions need not be identical. Identical values can stand only once. Values without a mark were called inactive. Records with an inconclusive call do not appear. Calls of active or inactive are those of the source. Unless noted, calls follow the shape of the dose curve; as a rule, active = well fitted curve in the direction sought with a large enough effect in the repeat runs; inconclusive = weak or mixed curves; inactive = no such curve, though single readings can be large; an effect the other way counts as inactive or inconclusive.
% is scaled to controls: 0 for no effect and ±100 for the full control effect.

Aryl hydrocarbon receptor (Homo sapiens), sequence (P35869 whole entry, looked up): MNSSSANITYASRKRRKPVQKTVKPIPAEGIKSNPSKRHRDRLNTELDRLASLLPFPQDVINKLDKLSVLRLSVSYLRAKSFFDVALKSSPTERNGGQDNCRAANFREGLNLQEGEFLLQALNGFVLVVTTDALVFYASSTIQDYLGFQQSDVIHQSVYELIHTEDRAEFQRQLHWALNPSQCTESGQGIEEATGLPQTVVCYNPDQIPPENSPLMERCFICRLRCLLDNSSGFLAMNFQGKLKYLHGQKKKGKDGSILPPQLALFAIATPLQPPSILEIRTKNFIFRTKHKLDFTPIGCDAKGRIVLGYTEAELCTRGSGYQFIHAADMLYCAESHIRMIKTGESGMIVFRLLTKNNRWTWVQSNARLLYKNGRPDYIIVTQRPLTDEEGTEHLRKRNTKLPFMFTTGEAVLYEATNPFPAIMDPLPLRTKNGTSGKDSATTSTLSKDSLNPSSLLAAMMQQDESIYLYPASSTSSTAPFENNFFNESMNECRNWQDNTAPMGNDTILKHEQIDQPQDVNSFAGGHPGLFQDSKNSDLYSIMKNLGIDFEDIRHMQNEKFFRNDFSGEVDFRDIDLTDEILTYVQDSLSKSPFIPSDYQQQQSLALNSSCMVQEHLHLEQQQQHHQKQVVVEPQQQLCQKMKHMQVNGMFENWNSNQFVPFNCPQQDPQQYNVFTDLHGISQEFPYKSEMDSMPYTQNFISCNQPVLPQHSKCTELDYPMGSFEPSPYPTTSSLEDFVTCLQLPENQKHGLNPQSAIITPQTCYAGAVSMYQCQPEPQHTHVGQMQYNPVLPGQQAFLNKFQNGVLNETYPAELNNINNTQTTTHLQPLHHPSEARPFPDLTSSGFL
Aromatase (Homo sapiens), sequence (P11511 whole entry, looked up): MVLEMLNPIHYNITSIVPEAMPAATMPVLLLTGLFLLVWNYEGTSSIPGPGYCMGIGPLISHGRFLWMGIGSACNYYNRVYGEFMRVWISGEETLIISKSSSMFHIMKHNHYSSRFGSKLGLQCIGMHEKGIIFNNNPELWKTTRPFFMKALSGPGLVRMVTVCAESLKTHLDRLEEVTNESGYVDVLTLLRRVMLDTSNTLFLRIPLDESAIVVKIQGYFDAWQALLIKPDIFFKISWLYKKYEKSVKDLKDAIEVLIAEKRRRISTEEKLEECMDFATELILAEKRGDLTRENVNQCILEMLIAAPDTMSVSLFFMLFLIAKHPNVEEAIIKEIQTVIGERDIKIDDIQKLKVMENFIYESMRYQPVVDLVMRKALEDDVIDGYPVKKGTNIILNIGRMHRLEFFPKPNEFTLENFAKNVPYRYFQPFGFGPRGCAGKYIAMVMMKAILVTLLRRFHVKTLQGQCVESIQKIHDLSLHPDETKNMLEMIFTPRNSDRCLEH
Nuclear receptor subfamily 1 group I member 2 (Rattus norvegicus), sequence (Q9R1A7 whole entry, looked up): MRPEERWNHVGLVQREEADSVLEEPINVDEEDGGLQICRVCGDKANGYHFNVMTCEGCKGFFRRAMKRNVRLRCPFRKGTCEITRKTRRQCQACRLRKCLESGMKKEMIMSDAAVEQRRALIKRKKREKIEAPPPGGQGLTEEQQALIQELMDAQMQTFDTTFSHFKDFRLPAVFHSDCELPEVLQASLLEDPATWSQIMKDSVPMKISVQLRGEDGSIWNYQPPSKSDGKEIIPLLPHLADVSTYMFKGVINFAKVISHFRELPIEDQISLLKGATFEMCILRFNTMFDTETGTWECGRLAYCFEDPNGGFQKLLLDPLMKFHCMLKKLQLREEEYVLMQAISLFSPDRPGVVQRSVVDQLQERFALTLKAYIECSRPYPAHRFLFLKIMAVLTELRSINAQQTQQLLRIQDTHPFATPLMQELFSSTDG

In the case of `CCCC(=O)OC(C(Cl)(Cl)Cl)P(=O)(OC)OC` (centres undefined), the Potency result in test [1], in [2], in [3], in test [4], in test [5] and in test [8] was “inactive” each time. In addition, the Potency result (in [9]; in test [10]; in test [11]; in test [12]; in [13]; with Aromatase (Homo sapiens)) was “inactive” each time. Moreover, the Potency entry in test [14], in test [15] and in [16] was “inactive” each time. Further, the compound was classed as inactive in [6] and in [7]. The max activation in test [17] is 0.574%.

As for `C[N+]1([O-])[C@@H]2CC[C@H]1CC(OC(=O)C(CO)c1ccccc1)C2` (some centres undefined), the Potency entry in test [18], in [1], in [2], in test [3], in test [4] and in [5] was “inactive” each time. In addition, the Potency entry (in test [8]; in test [9]; in test [10]; in [12]; in [13]; with Aromatase (Homo sapiens)) was “inactive” in each case. The Potency entry in test [14], in test [19], in test [15] and in test [16] was “inactive” each time. The compound was called inactive in test [6] and in test [7]. The max activation in [17] is -0.187% and -0.592%.

Regarding `CC(C)CCC(=O)O[C@H]1CC[C@H]2[C@@H]3CCC4=CC(=O)CC[C@]4(C)[C@H]3CC[C@]12C`, the Potency result in [18], in [1], in test [2], in test [3], in [4] and in test [5] was “inactive” throughout. Besides, the Potency entry (in test [8]; in test [10]; in test [11]; in test [12]; in test [13]; with Aromatase (Homo sapiens)) was “inactive” throughout. Further, the Potency entry in [14], in [19], in [15] and in [16] was “inactive” in each case. The result in test [6] and in test [7] was inactive. For the same compound, in test [17], the max activation is 2.99%.

For the compound `CN(C)[C@H](Cc1ccccc1)c1ccccc1`, the Potency result in test [18], in [1], in test [2], in [3], in [4] and in [5] was “inactive” in each case. For the same compound, the Potency result in test [8], in test [9], in test [10], in test [11], in test [12] and in [13] was “inactive” throughout. Further, the Potency result (with Aromatase (Homo sapiens); in test [14]; in test [19]; in test [15]; in test [16]) was “inactive” each time. Also, the call in test [6] and in test [7] was inactive. Also, the max activation in test [17] is 0.224%.

With `O=C1Nc2ccc(Cl)cc2C(c2ccccc2Cl)=NC1O` (centres undefined), the Potency entry in test [18], in test [1], in test [2], in test [3], in [4] and in test [5] was “inactive” in each case. Besides, the Potency entry in test [8], in test [9], in test [10], in test [11], in [12] and in test [13] was “inactive” each time. For the same compound, the Potency result (in the test with Aromatase (Homo sapiens); in test [14]; in test [19]; in test [15]; in test [16]) was “inactive” each time. Also, the compound was classed as inactive in test [6] and in test [7]. In [17], the max activation was -2.09%.

For the compound `Oc1cccc[c]1[Hg][Cl]`, the Potency is 4.22 µM (active) in [18]; 13.3 µM (active) in test [1]; 7.5 µM (active) in test [10]; 21.3 µM (active) in test [12]; 23.7 µM (active) in test [13]; 3.76 µM (active) with Aromatase (Homo sapiens). Besides, the Potency was 5.31 µM (active) in test [14] and 16.8 µM (active) in [15]. Also, the Potency result in [2], in test [3], in [4], in test [5], in [8] and in test [9] was “inactive” in each case. For the same compound, the Potency result in [19] and in test [16] was “inactive” each time. The compound was called inactive in [6] and in [7]. In test [17], the max activation was -19.4%.

In the case of `CCC1(c2ccccc2)C(=O)NC(=O)N(C(=O)c2ccccc2)C1=O` (centres undefined), the Potency result in test [18], in test [1], in test [2], in test [3], in test [4] and in test [5] was “inactive” in each case. Also, the Potency entry (in [8]; in test [9]; in [10]; in test [11]; in [12]; in the test with Aromatase (Homo sapiens)) was “inactive” each time. The Potency entry in test [14], in test [19], in test [15] and in [16] was “inactive” throughout. Besides, the compound was called inactive in test [6] and in [7]. For the same compound, in test [17], the max activation was -3.53%.

In the case of `C#CCN1CC(=O)N(COC(=O)C2C(C=C(C)C)C2(C)C)C1=O` (centres undefined), the Potency entry in test [18], in [1], in test [2], in test [3], in test [4] and in [5] was “inactive” throughout. For the same compound, the Potency entry in test [8], in [9], in test [10], in [11], in test [12] and in test [13] was “inactive” throughout. Moreover, the Potency result (in the test with Aromatase (Homo sapiens); in test [14]; in test [19]; in [15]; in test [16]) was “inactive” each time. The outcome in test [6] and in [7] was inactive. Moreover, the max activation in test [17] is 7.13%.
